Screening results from PubChem BioAssay.
Hits are enriched below; roughly 4.2% of the tested compounds scored in any of these assays.
Sfp PPTase inh: qHTS Assay for Inhibitors of Bacillus subtilis Sfp phosphopantetheinyl transferase (PPTase). 4'-phosphopantetheinyl transferase ffp (Bacillus subtilis), Q9F4F7. 310,000 compounds, 3.5% hits. Potency, µM, for the others: largest response in the series, negative = inhibition, actives largely listed as inhibitors. Biochemical Sfp PPTase activity, qHTS;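 note: the enzyme is Sfp with the accession as filed and its product quenches rhodamine fluorescence; potency is the fitted concentration of half-maximal effect; 0% = enzyme reaction without inhibitor and -100% = no enzyme wells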
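Buffer: 50 mM Hepes-Na pH 7.6, 10 mM MgCl2, 0.01% Nonidet P-40, 0.01% BSA. Enzyme 15 nM, pre-exposed to compound 15 min; substrates then added and fluorescence change tracked over 30 min.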
uPA generation: qHTS for Inhibitors of Cell Surface uPA Generation. 330,000 compounds, 0.31% hits. Potency, µM (highest dose often 38.3 µM), for inactives: at the top dose activity change, negative = inhibition, hits mostly inhibitors. cell surface uPA generation assay, qHTS; active = well fitted inhibition curve with a large enough effect; inconclusive = small, poorly fitted or top-dose-only effect; inactive = no such curve, though single readings can be large or run the other way; tested in mouse RAW 264.7 cells; note: potency is the fitted concentration of half-maximal effect; % is set by controls: 0 for no effect and ±100 for the full control effect; nearly all actives have a fitted effect of over 55% in size
TCR act: Activators of T cell receptors: qHTS campaign. primary human leukocytes, anti-CD3, IL-2 HTRF, 48 h. Potency, µM (top dose mostly 9.22 µM), for inactives: at the top dose activation of IL-2 secretion, hits mostly activators. 330,000 tested, under 10 active. AID 504894, 2011; note: % of control where 0% means no effect
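Primary human leukocytes incubated 48 hr with anti-CD3 beads plus compound, without co-stimulation. Secreted IL-2 measured by HTRF (europium cryptate/d2 anti-IL-2 pair, 320 nm excitation, 665 nm emission).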
ClpP mod: qHTS Assay for Activators of ClpP; ATP-dependent Clp protease proteolytic subunit (Bacillus subtilis (strain 168)), P80244; purified B. subtilis ClpP, FRET peptide cleavage, 20 min; Potency, µM (series often up to 57.5 µM), for inactives: at the top dose activity change, negative = active; 340,000 compounds, 1.9% hits; AID 651965, 2013; active = well fitted falling curve with a large enough effect; inconclusive = small, poorly fitted or top-dose-only effect; inactive = no such curve, though single readings can be large or run the other way; note: potency is the fitted concentration of half-maximal effect; the source files actives as falling curves though it sought activators and does not explain the sign; nearly all actives have a fitted effect of over 65% in size
Target sequence (P80244 whole entry, looked up): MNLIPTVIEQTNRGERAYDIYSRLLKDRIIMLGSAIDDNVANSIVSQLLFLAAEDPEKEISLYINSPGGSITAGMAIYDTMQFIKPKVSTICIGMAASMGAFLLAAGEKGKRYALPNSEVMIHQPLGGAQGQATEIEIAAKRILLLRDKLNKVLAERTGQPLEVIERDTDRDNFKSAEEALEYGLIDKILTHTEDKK
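Purified B. subtilis ClpP, 10 microg/mL final in Tris/HCl pH8 with KCl, BSA, glycerol and Tween-20, cleaved an Abz/nitrotyrosine-quenched decapeptide. Fluorescence (ex 320, em 430) was read at 0 and 20 min at room temperature. Delta was normalized to 5.8 microM ADEP and DMSO/no-enzyme controls.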
* hit, by the source's call; ? = inconclusive; · = not tested or not shown; [ ] = dose if it differs, or a comment. Unless noted, calls come from the whole dose curve; as a rule, active = well fitted curve in the direction sought with a large enough effect; inconclusive = small, poorly fitted or top-dose-only effect, or another doubt; inactive = no such curve, though single readings can be large; an effect the other way counts as inactive or inconclusive.

SMILES | Sfp PPTase inh | uPA generation | TCR act | ClpP mod
COc1ccc(/C(O)=C2/C(=O)C(=O)N(Cc3ccco3)C2c2cccs2)cc1 (centres undefined) | 10µM* | 0% | 5% | -2%
Cc1ccc2nc(-c3ccc(N=Nc4cc(S(=O)(=O)O)c5ccccc5c4O)cc3)sc2c1S(=O)(=O)O | · | · | · | 4%
Cc1ccc(S(=O)(=O)N2CCN(C(=O)COC(=O)CCOc3cc(C)ccc3C)CC2)cc1 | · | 4% | 14% | -2%
Cc1ccc(C)n1-c1sc2c(c1C(=O)O)CCCC2 | -17% | -2% | -67% | ·
CCc1ccc(Nc2n[n+](-c3ccccc3)c(/C=C/c3ccccc3)s2)cc1 | 50µM* | · | · | ·
Cc1noc(C)c1C(=O)N1CCC1(C)C(=O)NS(=O)(=O)c1cccs1 (centres undefined) | · | · | · | 2%
COc1c(Cl)cccc1-c1cn2ccc(C)cc2n1 | -12% | -6% | 0% | ·
COc1ccccc1NC(=O)c1ccccc1NC(=O)c1cc(Cl)ccc1NC(=O)c1ccco1 | 16µM* | 3% | -2% | 270%
CCC(CC)C(=O)N(C)c1c(C)nc2c(OCCOc3ccc(F)cc3)cccn12 | · | · | · | 0%
CC(C)(C)c1ccc(-c2csc(NNC3=NCCCCC3)n2)cc1 | 50µM* | · | 1% | -6%
COc1cccc(C2C(C#N)=C(N)Oc3cc(C)n(Cc4ccccn4)c(=O)c32)c1OC (centres undefined) | 11% | 0% | 3% | -3%
COc1ccc(CN2CCc3c([nH]c4ccccc34)C2)c(OC)c1C | -24% | 2% | · | 28µM*
COc1ccc(-c2cc(C(=O)N3CCCCCC3)c3ccccc3n2)cc1 | · | ? | 9% | 6.3µM*
Cc1cc(=O)cc2oc3cc(N)c(-c4c(C)cc(O)cc4O)c(C)c3nc1-2 | 50µM* | · | · | ·
Cc1ccc2nc(-c3cccs3)c(Nc3c(C)cccc3C)n2c1 | · | · | · | 28µM*
CCOc1ccc(C(=O)NC(C(=O)N2CCC2)C(C)C)cc1 (centres undefined) | · | 7% | -3% | 28µM*
CCC(C)(C)NC(=O)CN(Cc1ccco1)C(=O)CCC(=O)Nc1nccs1 | 9% | -1% | 0% | ·
O=C(Nc1cccc(-c2cn3ccccc3n2)c1)C1CC1 | 12% | · | 5% | 28µM*
Cc1cc(Cl)ccc1OCCCC(=O)N1CCCCC1 | 79µM* | -3% | -5% | -1%
S=c1[nH]nc(Cn2nnc3ccccc32)n1-c1ccc(Cl)cc1 | -10% | -8% | 1% | -3%
CC1C(=O)N(S(=O)(=O)c2ccc([N+](=O)[O-])cc2)[C@H]1c1ccc2ccccc2c1 (some centres undefined) | -21% | · | · | ·
O=c1c2cc(N3CCOCC3)ccc2[nH]c(=S)n1Cc1cccc(Cl)c1 | 19% | 2% | -7% | 9%
O=C(NC1CC1)c1cc(-c2ccco2)nc2ccccc12 | 45µM* | -2% | -2% | ·
CCOC(=O)c1c(C)[nH]c(C)c1S(=O)(=O)N1CCCC(C(=O)Nc2cccc(CC)c2)C1 (centres undefined) | · | · | · | 1%
Cc1ccc(-c2cc(-c3ccccc3Cl)c(C#N)c(N)n2)o1 | 11µM* | -1% | 8% | ?
SMILES | Sfp PPTase inh | uPA generation | TCR act | ClpP mod
Cc1oncc1-c1cn2ccccc2n1 | 9% | -1% | -6% | 25µM*
O=C1CCC(=O)N1CCC(c1ccc(F)cc1)c1ccco1 (centres undefined) | -3% | -6% | · | -1%
COc1cc(CN2CCN(Cc3ccc(C(F)(F)F)cc3)CC2)cc(OC)c1OC | 20µM* | -8% | -1% | 0%
C/C(=N/NC(=O)c1ccncc1)c1cc2ccc(O)cc2oc1=O | 13% | -2% | -2%[46.1 µM] | 32µM*
CCOC(=O)c1nn(-c2ccc(Cl)cc2)c2nc(-c3ccc(C)cc3)c(C#N)c(=O)n12 | -9% | -3% | 4% | 25µM*
NC(=S)N/N=C/c1coc2ccc(O)cc2c1=O | 1.6µM* | 5% | -17% | 1%
CN(C)c1ccc(/C=N/NC(=O)C(O)(c2ccccc2)c2ccccc2)o1 | 2.8µM* | · | 2% | -6%
COC(=O)C/C=C\[C@@H](C)[C@@H](/C=N\OC[C@@H](O)[C@H]1O[C@H]2OC(C)(C)O[C@H]2[C@@H]1O)OC | 14% | · | · | ·
COc1ccc2c(c1)C(=O)CC2 | · | · | · | 4%
COc1ccc(C(c2nnnn2C(C)(C)C)N2CCN(c3nc4ccccc4s3)CC2)cc1 (centres undefined) | 9% | -4% | -7% | 25µM*
COc1ccc(Oc2coc3cc(OC(=O)/C=C/c4ccc(F)cc4)ccc3c2=O)cc1 | 23% | 0% | 4%[46.1 µM] | 0%
Cc1cc(C(F)(F)F)c(C#N)c(SCC(=O)Nc2nc3ccccc3s2)n1 | 3% | -4% | 0%[46.1 µM] | -2%
CCOc1ccc(CCNC(=O)Cn2ncn3c(cc4ccccc43)c2=O)cc1OCC | · | · | · | -4%
